# Reference: PubChem BioAssay (NCATS)
# Records with an inconclusive call do not appear. Entries that show only a call come without a potency. Calls of active or inactive are those of the source. Unless noted, the call rests on the fitted dose curve; in most records, active means well fitted curve in the direction sought with a large enough effect; inconclusive means small, poorly fitted or top-dose-only effect, or another doubt; inactive means no such curve, though single readings can be large; an effect the other way counts as inactive or inconclusive.
# How the values were obtained:
# [1] = target: Glutaminase kidney isoform, mitochondrial (Homo sapiens) (UniProt O94925); experiment: qHTS for Inhibitors of Glutaminase (GLS): LOPAC Validation (AID 624146); settings: glutaminase enzyme activity inhibition; series mostly up to 46.1 µM;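 further: glutamate product detected by oxidase and peroxidase coupled Amplex red fluorescence gain; nearly all actives have a fitted effect of over 60% in size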
# Sequence of Glutaminase kidney isoform, mitochondrial (Homo sapiens) (O94925 whole entry, looked up, canonical isoform): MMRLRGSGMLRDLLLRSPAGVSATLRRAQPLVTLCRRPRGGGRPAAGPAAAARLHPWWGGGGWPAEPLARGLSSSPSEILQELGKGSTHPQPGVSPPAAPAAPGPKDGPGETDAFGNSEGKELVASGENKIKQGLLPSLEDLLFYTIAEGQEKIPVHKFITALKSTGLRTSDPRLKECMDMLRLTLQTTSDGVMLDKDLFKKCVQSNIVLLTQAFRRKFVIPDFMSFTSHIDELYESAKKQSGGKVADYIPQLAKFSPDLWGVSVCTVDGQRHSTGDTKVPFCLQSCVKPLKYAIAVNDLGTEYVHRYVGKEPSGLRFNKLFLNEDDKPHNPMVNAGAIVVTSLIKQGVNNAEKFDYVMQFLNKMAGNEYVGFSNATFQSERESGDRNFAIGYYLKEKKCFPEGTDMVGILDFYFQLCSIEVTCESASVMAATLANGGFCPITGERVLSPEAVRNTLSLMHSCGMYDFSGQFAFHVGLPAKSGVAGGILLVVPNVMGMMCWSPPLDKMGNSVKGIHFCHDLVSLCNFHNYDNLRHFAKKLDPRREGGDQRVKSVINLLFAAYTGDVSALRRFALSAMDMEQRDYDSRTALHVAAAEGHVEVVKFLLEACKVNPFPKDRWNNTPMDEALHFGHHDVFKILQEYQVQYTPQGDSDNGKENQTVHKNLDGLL
# In short: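 Assay buffer: 45 mM KH2PO4 pH 8.2, 0.02% Tween-20. hKGA acts on L-glutamine (1 mM solution added); product glutamate is reported by an oxidase/peroxidase Amplex Red coupling, with fluorescence taken at baseline and 30 min.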
# [2] = qHTS of Trypanosoma Brucei Inhibitors: LOPAC Validation (AID 624147); settings: purified enzyme assay, luminescence, 45 min; series mostly up to 57.5 µM
# In short: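 Quantitative HTS: titrated library compounds versus trypanosomal pyruvate kinase in TEA buffer (pH 7.2) containing KCl, MgCl2, BSA and Tween-20. Reactions were initiated with ADP, 130 uM final. Kinase-Glo Plus luminescence was read after 45 min at RT.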
# [3] = target: Glucagon-like peptide 1 receptor (Homo sapiens) (UniProt P43220); experiment: qHTS of GLP-1 Receptor Agonists: LOPAC Validation (AID 624148); settings: GLP-1R agonist cell assay; series mostly up to 46.1 µM;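 further: higher luminescence signal means agonism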
# Sequence of Glucagon-like peptide 1 receptor (Homo sapiens) (P43220 whole entry, looked up): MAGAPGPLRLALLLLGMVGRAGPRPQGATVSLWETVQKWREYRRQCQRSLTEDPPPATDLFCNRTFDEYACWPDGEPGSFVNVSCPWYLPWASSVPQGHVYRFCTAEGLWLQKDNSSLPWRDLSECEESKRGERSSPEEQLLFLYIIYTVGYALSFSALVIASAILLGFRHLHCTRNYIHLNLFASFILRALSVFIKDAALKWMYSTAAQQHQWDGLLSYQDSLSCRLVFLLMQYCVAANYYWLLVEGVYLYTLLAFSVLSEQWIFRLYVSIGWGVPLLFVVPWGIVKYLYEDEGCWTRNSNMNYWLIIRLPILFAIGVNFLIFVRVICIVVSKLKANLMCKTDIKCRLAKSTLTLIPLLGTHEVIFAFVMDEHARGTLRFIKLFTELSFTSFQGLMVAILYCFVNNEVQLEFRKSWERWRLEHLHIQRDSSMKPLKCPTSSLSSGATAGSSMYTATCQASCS
# In short: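 HEK293 cells stably co-expressing GLP-1R and a cAMP-responsive luciferase reporter, plated 12 hours before compound, then incubated 4-6 hr at 37 deg C. Luminescence read 12 min after detection reagent.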
# [4] = qHTS of Nrf2 Activators: LOPAC Validation (AID 624149); settings: Nrf2/ARE reporter cell assay; series mostly up to 46.1 µM
# In short: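 Following overnight seeding in 5% FBS OPTI-MEM, AREc32_Fluc cells receive compounds for a 24 hr incubation at 37 deg C with 5% CO2. Steady-Glo is added, and after 30 min at RT luminescence is recorded.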
# [5] = HTS Assay for Allosteric Antagonists of the Human D2 Dopamine Receptor: Hit Validation in HTRF (AID 624455); settings: Cells stably expressing D1 dopamine receptor, inhibition mode; series mostly up to 46.1 µM;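 further: stable D1 dopamine receptor cell line scored for blocking the D1 response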
# In short: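 Validation of hits used D1 receptor stably expressed in cells with HTRF detection of response inhibition; origin screen measured calcium flux following EC80 dopamine in a force-coupled, inducible Hek293 Trex D2 cell line.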
# [6] = S16 Schwann cell PMP22 intronic element beta-lactamase assay (AID 624044; calls by dose curve; further: nearly all actives have a fitted effect of over 15% in size; further: potency means the concentration at half of the fitted maximal effect); settings: S16 rat Schwann cells, PMP22 element beta-lactamase FRET, 24 h; series mostly up to 38.3 µM
# In short: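 Beta-lactamase reporter under a PMP22 intronic regulatory element in stable S16 rat Schwann cells; 24 h compound exposure. 460 nm blue signal normalized between DMSO (0%) and potassium clavulanate, with 535 nm FRET tracking viability; curves classed by r2 and response.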
# [7] = S16 Schwann cell viability assay (CellTiter-Glo assay) (AID 624031); settings: S16 rat Schwann cells viability, 24 h; series mostly up to 57.5 µM;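 further: native untransfected S16 rat Schwann cells; cellular ATP luminescence as a viability measure; nearly all actives have a fitted effect of over 70% in size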
# In short: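 Cells were seeded at 500-750 per well in phenol red-free DMEM with 10% FBS and left overnight. Compounds or DMSO were pinned in, incubation ran 24 h at 37 °C/5% CO2, then CellTiter-Glo reagent was added and luminescence measured.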
# [8] = Cytotoxicity counterscreen for NFkB agonists and antagonists (AID 624476); settings: NFkB reporter cell line viability counterscreen; series mostly up to 46.1 µM;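 further: cells exposed to compound for 48 hours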; further: potency means the concentration at half of the fitted maximal effect
# [9] = qHTS Assay for Identification of Small Molecule Agonists for NFkB Signaling Pathway. (AID 624478); settings: NFkB pathway reporter cell assay, agonist mode, cells co-stimulated with 10 pM TNF alpha; series mostly up to 46.1 µM;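 further: compounds tested together with TNF alpha at its EC50 of 10 pM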
# In short: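 Assay medium contained 0.5% FBS and 10 mM HEPES pH 7.3. Compounds were added together with TNF alpha (10 pM final), incubated 5 h at 37 C, and the beta-lactamase signal was measured fluorometrically.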
# [10] = qHTS Assay for Identification of Small Molecule Antagonists for NFkB Signaling Pathway. (AID 624479; calls by dose curve; further: potency means the concentration at half of the fitted maximal effect); settings: NFkB pathway reporter cell assay, antagonist mode; series mostly up to 38.3 µM
# [11] = Cell Proliferation Assay against the TMD8 Cell Line (AID 651645); settings: TMD8 DLBCL cell line proliferation/viability; at 46.1 µM (top of the series);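 further: cells exposed to compound for 48 h before reading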
# In short: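 Luminescent ATP read-out (CellTiter-Glo, 15 min RT) after 48 h compound exposure of log-growing TMD8 cells at 37C; percent activity scaled between DMSO as 100% and 9.2 uM bortezomib final as 0%.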
# [12] = Cell Proliferation Assay against the HBL1 Cell Line (AID 651646); settings: HBL1 DLBCL cells; at 46.1 µM (top of the series);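 further: cells exposed to compound for 48 h before reading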
# In short: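 HBL1, 500 cells/well, RPMI no phenol red + 5% FBS; cpd pinned, 48 h 37C/5% CO2; CellTiter-Glo, 15 min RT, luminescence. % activity: DMSO = 100%, bortezomib 9.2 uM final = 0%.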
# [13] = Cell Proliferation Assay against the TMD8 Cell Line (Caspase readout at 8 hrs) (AID 651713); settings: TMD8 lymphoma cells, caspase activation luminescence; series mostly up to 46.1 µM
# In short: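 Luminescent caspase 3/7 assay; TMD8 cells, 8 h treatment at 37C, 5% CO2. Normalisation: DMSO 0%, 9.2 uM bortezomib 100%.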
# [14] = Cell Proliferation Assay against the TMD8 Cell Line (Caspase readout at 16 hrs) (AID 651712); settings: TMD8 lymphoma cells, caspase activation luminescence; series mostly up to 46.1 µM; further: potency means the concentration at half of the fitted maximal effect
# In short: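 Caspase-Glo luminescence after 16 h compound exposure of TMD8 cells, 37 °C, 5% CO2. Medium: RPMI without phenol red, 5% FBS. Normalisation: DMSO = 0%, bortezomib 9.2 uM final = 100%.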
compound,measurement,setting,value
C[C@H]1O[C@@H](n2cc(F)c(=O)[nH]c2=O)[C@H](O)[C@H]1O,outcome,[1],inactive
same,outcome,[2],inactive
same,outcome,[3],inactive
same,outcome,[4],inactive
same,outcome,[5],inactive
COc1c(C)c2c(c(O)c1CC=C(C)CCC(=O)OCCN1CCOCC1)C(=O)OC2,Potency,[6],2.82 µM (active)
O=C1C(CCC(O)c2ccc(F)cc2)C(c2ccc(O)cc2)N1c1ccc(F)cc1 (stereo not given),outcome,[7],inactive
same,Potency,[6],inactive
same,Potency,[8],inactive
same,outcome,[9],inactive
same,Potency,[10],inactive
same,viability (% of control),[11],87.2%
same,"viability, percent of control",[12],68%
same,Potency,[13],inactive
O=C(O)c1nc(=O)[nH]c(=O)[nH]1,outcome,[7],inactive
same,Potency,[6],inactive
CC(C)CN(C[C@@H](O)[C@H](Cc1ccccc1)NC(=O)O[C@H]1CO[C@H]2OCC[C@H]21)S(=O)(=O)c1ccc(N)cc1,outcome,[7],inactive
CN1CC(=O)N2C(Cc3c([nH]c4ccccc34)[C@H]2c2ccc3c(c2)OCO3)C1=O (stereo not given in full),outcome,[7],inactive
same,Potency,[6],inactive
CC(C)C[C@@H](C(=O)N[C@H](C(=O)OC1CCCC1)c1ccccc1)[C@H](O)C(=O)NO,Potency,[8],inactive
same,outcome,[9],inactive
same,Potency,[10],inactive
same,viability (% of control),[11],4.45%
same,"viability, percent of control",[12],6.68%
same,Potency,[13],inactive
CCCCc1ccc(NS(=O)(=O)c2ccc(C)c(C(=O)N3CCN(c4cccc(C)c4C)CC3)c2)cc1,Potency,[8],20.9 µM (active)
same,Potency,[10],16.8 µM (active)
same,viability (% of control),[11],9.89%
same,"viability, percent of control",[12],6.19%
same,Potency,[14],20.9 µM (active)
CNC(=O)c1cc(Oc2ccc(NC(=O)Nc3ccc(Cl)c(C(F)(F)F)c3)c(F)c2)ccn1,Potency,[8],5.26 µM (active)
same,outcome,[9],inactive
same,Potency,[10],5.95 µM (active)
same,viability (% of control),[11],3.02%
same,"viability, percent of control",[12],4.87%
same,Potency,[14],inactive
same,Potency,[13],inactive
COc1ccc(CCN(C)CCCOc2ccc(S(=O)(=O)c3[nH]c4ccccc4c3C(C)C)cc2)cc1OC,outcome,[9],inactive
same,viability (% of control),[11],4.97%
same,"viability, percent of control",[12],7.05%
